Bioassay records (PubChem BioAssay)
Sampled rows, rich in hits. Any-hit rate of the full collection: about 6.5%.
HCMV inh: blocks human cytomegalovirus replication. activity change, negative = inhibition, % at 57.5 µM. hit rate 4.5% among 410,000. AID 1259415. HFF cells, HCMV-luciferase reporter, 72 h; hits give low values; in the data active = activity change below about -60%; inconclusive = no clear call, values can overlap the other calls; inactive = above about -39%
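Two compound doses tested in HFFs infected with HCMV-luciferase, MOI 1 PFU/cell, 72 h at 37C. Lysate luminescence read with OneGlo; data normalized against buffer-only and 10uM Salinomycin inhibitor controls.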
FMDV inh: foot and mouth disease virus antiviral activity. FMDV antiviral cell-based qHTS. Potency, µM (highest dose often 57.9 µM), for the others: top-dose activity change, negative = inhibition, most hits filed as inhibitors. hit rate 1.2% among 410,000. AID 1159524; calls by dose curve; tested in HEK293T cells; also: read-out not given here; potency is read from the fitted curve at half-maximal effect; nearly all actives have a fitted effect of over 45% in size
MARV entry inh: Marburg virus entry inhibition. hit rate 1.8% among 300,000. Potency, µM (series often up to 37.8 µM), without a hit: at the highest dose activity change, negative = inhibition, actives largely listed as inhibitors. Marburg virus pseudotyped entry inhibition, cell reporter; calls by dose curve; tested in HEK293 cells; also: potency is read from the fitted curve at half-maximal effect
VACV Venus inh: vaccinia inhibition (Venus reporter); Potency, µM (top dose mostly 36.5 µM), for inactives: at the highest dose activity change, negative = inhibition, hits mostly inhibitors; hit rate 0.46% among 330,000; Vaccinia virus Venus reporter expression, fluorescence; AID 720580; calls by dose curve; tested in A549 cells; also: potency is read from the fitted curve at half-maximal effect; nearly all actives have a fitted effect of over 30% in size
Vaccinia mCherry: vaccinia inhibition (mCherry reporter); Vaccinia virus mCherry reporter infection, fluorescence; Potency, µM (doses to about 36.5 µM), for inactives: at the top dose activity change, negative = inhibition, hits mostly inhibitors; hit rate 0.63% among 310,000; calls by dose curve; tested in A549 cells; also: potency is read from the fitted curve at half-maximal effect; nearly all actives have a fitted effect of over 35% in size
Lassa entry inh: inhibitors of Lassa virus binding or cell entry; Lassa virus pseudotype entry inhibition, cell reporter; Potency, µM (titrated, usually from 37.9 µM), for the others: top-dose activity change, negative = inhibition, actives largely listed as inhibitors; hit rate 1.2% among 300,000; calls by dose curve; tested in HEK293 cells; also: potency is read from the fitted curve at half-maximal effect; nearly all actives have a fitted effect of over 50% in size
The depositor's hits bear a star; i = inactive; ? = inconclusive; nt = not tested or not shown; [ ] = another dose, or the depositor's remark. % is scaled to controls: 0 for no effect and ±100 for the full control effect.

SMILES	HCMV inh	FMDV inh	MARV entry inh	VACV Venus inh	Vaccinia mCherry	Lassa entry inh
Cc1cc(C)n2nc(C(=O)NCc3ccccc3)nc2n1	-1	-17%	34%	2%	-11%	-9%
Cc1cc(C)c2c(CN(C)Cc3ccccc3)cc(=O)oc2c1	-31	53%	nt	0%	31%	10µM*
CN(c1ccccc1)S(=O)(=O)c1cc(C(=O)N2CCN(c3ccccn3)CC2)ccc1Cl	-16	13µM*	?	-21%	nt	?
C[C@H]1COc2cc(NCCCN3CCOCC3)ccc2S(=O)(=O)N1	-16	nt	nt	nt	nt	6%[46.1 µM]
Cc1ccc2nc3c(c(Nc4ccc5c(c4)OCCO5)c2c1)CCC3	-66*	-44%	?	?	?	14µM*
CCOc1ccccc1CNC(=O)CCn1ccc2cc(S(=O)(=O)N3CCC(C)CC3)ccc21	-20	-2%	nt	-23%	-23%	0%[46.1 µM]
COc1cc(C)c(Cl)cc1S(=O)(=O)NCc1ccncc1	nt	nt	1%	nt	nt	nt
CSC(=N/N=C(\N)c1cnccn1)SC	-36	-8%	1%	-8%	i	11%
CCOc1ccc(C(=O)N/N=C(\c2ccccc2)c2ccccn2)cc1	-99*	0%	?	?	11µM*	7.1µM*
C=C(C)COc1ccc2oc(C)c(C(=O)OCCOC)c2c1	-15	-14%	5%	nt	nt	18%
COC(=O)[C@H](Cc1ccccc1)N(Cc1ccccc1)S(=O)(=O)N(Cc1ccccc1)[C@@H](Cc1ccccc1)C(=O)OC	-96*	?	nt	-11%	?	nt
CCOC(=O)N1CCN(Cc2nc3cc(NC(=O)CC)ccc3n2C(C)C)CC1	-9	?	-30%[46.1 µM]	-21%[7.34 µM]	-26%[7.34 µM]	-24%[46.1 µM]
COc1ccc(/C(N)=N/OC(=O)c2c(-c3ccccc3Cl)noc2C)cc1OC	-79*	0%	?	?	-11%	?
CCn1c(=N)n(CC(O)COc2ccccc2)c2ccccc21 (centres undefined)	-22	-12%	nt	-15%	-21%	9%[46.1 µM]
CN(Cc1ccccc1)C(=O)COC(=O)c1ccccc1NS(=O)(=O)c1cccc(N)c1	30	13%	-6%	-6%	-21%	-7%
O=C(NCCN1CCCC1)c1ccc2c(c1)N(Cc1cccc(Cl)c1)C(=O)c1ccccc1S2(=O)=O	-77*	4%	nt	nt	nt	nt
COc1cc2c(NC3CCN(C(C)C)CC3)nc(N3CCCN(C)CC3)nc2cc1OCCCN1CCCC1	nt	nt	nt	1µM*	0.89µM*	nt
C#CC[N+](C)(C)CCCCCCCC	-77*	-22%	-9%	nt	nt	3%
COc1cc(CNCCc2ccc(S(N)(=O)=O)cc2)ccc1OCC(=O)NC1CCCCC1	13	-3%	?	nt	nt	4%
Cc1cccc(N2CCN(Cc3nnc(-c4cccc(Br)c4)o3)CC2)c1C	-1	-1%	0%[46.1 µM]	-17%	-13%	12%[46.1 µM]
CCCC[C@@H](C(=O)O)[C@H](C)CC(=O)Nc1cccc(C(=O)O)c1	nt	nt	10%	nt	nt	nt
O=C(COC(=O)c1ccc2c(c1)S(=O)(=O)c1ccccc1C2=O)NC1CC1	4	-15%	?	-10%	i	3%[46.1 µM]
CN1/C(=C\C=C2/SC(=S)NC2=O)C(C)(C)c2ccccc21	-93*	?	nt	i	125%	nt
CC(C)Oc1ccccc1Oc1ccc2c(-c3ccccn3)noc2n1	-5	nt	nt	nt	nt	nt
Cn1ncc(Oc2ccc([N+](=O)[O-])cc2)c(Cl)c1=O	-91*	1%	10%[46.1 µM]	-13%	?	0%
SMILES	HCMV inh	FMDV inh	MARV entry inh	VACV Venus inh	Vaccinia mCherry	Lassa entry inh
Cc1ccc(C)c(S(=O)(=O)NCc2nc(N3CCCC3)c3cc(Cl)ccc3n2)c1	nt	-1%	nt	-5%	-9%	nt
CC1CCN(S(=O)(=O)c2ccc(C(=O)Nc3nnc(C4=COCCO4)o3)cc2)CC1	-70*	-24%	nt	nt	nt	nt
O=C1C(=O)c2cccnc2-c2ncccc21	-99*	4µM*	nt	14µM*	6.3µM*	nt
O=C(O)C1CCCN1c1nc(-c2ccc(Cl)c(Cl)c2)cc(C(F)(F)F)n1 (centres undefined)	0	-26%	0.5µM*	?	?	?
COc1ccc(CCNc2c(C)c(C)nc3ncnn23)cc1	-89*	?	?	?	?	?
CC(=O)c1cccc(NC(=O)C(C)n2c(=O)cc(-c3ccccc3)c3c(C)nn(C)c32)c1 (centres undefined)	2	3%	nt	-10%	-6%	-24%[46.1 µM]
COc1ccc(N2CCN(C(=O)Cc3coc4ccc(C)cc34)CC2)cc1	-114*	-19%	20%[46.1 µM]	-21%	-22%	-9%[46.1 µM]
COc1ccc(C)cc1NC(=O)CN1C(=O)c2ccccc2S1(=O)=O	-60*	-14%	nt	6%	1%	nt
CN(C(=O)c1ccc2c(c1)N(Cc1ccc(F)cc1)C(=O)c1ccccc1S2(=O)=O)C1CCCCC1	-5	-7%	-31%[46.1 µM]	-8%	-8%	3%[46.1 µM]
C[C@H]1[C@H](N=[N+]=[N-])[C@H](O)CCO[C@@H]1c1ccccc1	nt	nt	13%[14.2 µM]	nt	nt	nt
Cc1cc(C)c(S(=O)(=O)NCc2ccc3c(c2)OCO3)cc1C	-11	60%	nt	nt	nt	nt
CCCOc1ccc(-c2cnc(N)s2)cc1	98	31%	?	5µM*	4.5µM*	?
CN(C)c1ccc(C=C2C(=O)NC(=S)NC2=O)cc1	22	28µM*	?	-9%	-18%	?
COc1ccc(CC2S/C(=N/N=C/c3ccc(O)cc3)NC2=O)cc1 (centres undefined)	-11	8%	8%	-4%	?	1.5µM*
O=C(Nc1nc2ccccc2s1)c1c(F)cccc1Cl	19	63%	11%	-15%	-18%	?
CC12C=C(C=CCCc3ccco3)C(C)(C1)C(CCc1ccco1)CC2=O (centres undefined)	nt	nt	-6%[14.2 µM]	nt	nt	nt
CC(=O)N1c2ccc(S(=O)(=O)NCC3CCC(C(=O)Nc4ccc(C)c(C)c4)CC3)cc2CC1C (centres undefined)	-17	18µM*	nt	-28%	-19%	7%[46.1 µM]
CN(C)/C=N/c1c(C#N)cnn1-c1ncnc2sc(-c3ccccc3)cc12	-23	?	?	?	-8%[1.46 µM]	11µM*
COC(=O)c1ccccc1NC(=O)c1cnn2c1NC(=C1CC1)C=C2C(F)F	nt	nt	nt	-17%	-1%	nt
Cc1ccc(S(=O)(=O)N2CCN(Cc3ccccc3)CC2)c(C)c1NS(C)(=O)=O	2	-17%	nt	0%	-6%	-36%[46.1 µM]
CSc1ccc(Cn2c(C)c(C(=O)NCc3ccc(C(C)C)cc3)sc2=O)cc1	-29	-30%	nt	-9%	i	nt
Fc1ccc(Oc2nccc(-c3ccc(Cl)cc3)n2)cc1	-26	6%	21%[46.1 µM]	-8%	nt	?
